Source: PubChem
ERG-DNA inh: inhibitors of human ERG Ets domain-DNA interaction; actives 0.028% (n = 370,000); fluorescence polarization, His-ERG Ets domain / labelled DNA; P11308; Potency, µM (doses to about 76.9 µM), for inactives: top-dose FP activity, negative = inhibition, usual class: inhibitors; active = well fitted inhibition curve with a large enough effect in the polarisation, with a control signal flat; inconclusive = small, poorly fitted or top-dose-only effect, or effect the other way, or a change in a side signal; inactive = no such curve, though single readings can be large or run the other way; the % refers to the polarisation;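 also: polarization taken with two DNA probes labelled with fluorescein and Texas red; potency is read from the fitted curve at half-maximal effect; % of control where 0% means no effect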
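His-tagged ERG Ets domain (1 uM in the protein solution; 300mM KCl, 50mM Tris-HCl, 1mM EDTA, 1mM DTT, pH 7.5) received compound, then a probe mix of 5 nM fluorescein-DNA and 100nM Texas-615-DNA. Fluorescence polarization was read for both dyes.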
a7 integrin act: activates integrin-mediated alleviation for muscular dystrophy; alpha7betagal myoblasts, beta-gal FDG fluorescence, 48 h; Potency, µM (titrated, usually from 38.3 µM), for inactives: top-dose activation, most hits filed as activators; actives 0.064% (n = 350,000); AID 624291;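 also: potency is read from the fitted curve at half-maximal effect; 100% = response of the positive control SU9516; nearly all actives have a fitted effect of over 60% in size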
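Alpha7betagal+/- myoblasts (passage 13) were plated 16-24 hr, then exposed to compounds (1:260 dilution of DMSO stock) for 48 hours at 37C. After MPER lysis, β-galactosidase reporter activity was read as FDG fluorescence (ex 480/em 540) after 30 minutes.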
Gal4-VP16 FLuc: inhibits Gal4-VP16 luciferase reporter, ROR gamma counter-screen. Drosophila S2 Gal4-VP16 UAS-luciferase, luminescence, 20 h. Potency, µM (top dose mostly 53.6 µM), for inactives: at the highest dose activity, negative = inhibition, actives largely listed as inhibitors. actives 3.5% (n = 310,000). AID 2546;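 also: Gal4-VP16 expression switched on by copper sulfate through the metallothionein promoter; potency is read from the fitted curve at half-maximal effect; % is scaled to controls: 0 for no effect and ±100 for the full control effect; nearly all actives have a fitted effect of over 50% in size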
Giardia killer: kills Giardia lamblia; Giardia lamblia trophozoite viability; actives 0.15% (n = 340,000); activity change, % at 7.66 µM, hits read low; in the data active = activity change below about -80%; inconclusive = between about -30% and that limit;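 also: parasites exposed to compound for two days anaerobically before the ATP read; % is scaled to controls: 0 for no effect and ±100 for the full control effect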
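Giardia trophozoites, 100 cells per well, were exposed to compounds for 48 hrs at 37 deg C under anaerobic conditions; viability was then read as ATP content by bioluminescence after 15-30 min at room temperature.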
RORg inh: ROR gamma (mouse) transcription inhibition; Drosophila S2 Gal4-RORgamma UAS-luciferase reporter, 20 h; Potency, µM (top dose mostly 53.6 µM), inactives show at the highest dose activity change, negative = inhibition, usual class: inhibitors; actives 5.4% (n = 310,000); AID 2551; also: potency is read from the fitted curve at half-maximal effect; % is scaled to controls: 0 for no effect and ±100 for the full control effect; nearly all actives have a fitted effect of over 60% in size
Target sequence (P51450 whole entry, looked up, the tested form may be a part): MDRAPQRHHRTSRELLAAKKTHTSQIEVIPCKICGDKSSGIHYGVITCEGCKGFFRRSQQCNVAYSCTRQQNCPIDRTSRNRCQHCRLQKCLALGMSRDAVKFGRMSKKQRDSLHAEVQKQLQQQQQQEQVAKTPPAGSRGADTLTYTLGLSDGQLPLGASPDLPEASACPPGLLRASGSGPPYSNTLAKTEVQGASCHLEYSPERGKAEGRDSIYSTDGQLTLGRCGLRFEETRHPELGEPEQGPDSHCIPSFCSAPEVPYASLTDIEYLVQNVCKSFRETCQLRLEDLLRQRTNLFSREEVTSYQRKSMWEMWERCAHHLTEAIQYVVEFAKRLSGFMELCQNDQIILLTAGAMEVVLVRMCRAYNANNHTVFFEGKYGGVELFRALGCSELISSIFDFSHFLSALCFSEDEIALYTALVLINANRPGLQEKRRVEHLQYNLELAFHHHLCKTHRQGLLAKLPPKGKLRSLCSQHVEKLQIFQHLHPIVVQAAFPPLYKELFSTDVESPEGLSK
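ROR gamma transcriptional activity was tracked as Gal4-UAS luciferase output in stably transfected Drosophila Schneider cells, with compound added 1 hr before 700 uM copper sulfate induction and a 20 hr ambient-temperature incubation.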
* hit, by the source's call; ? = inconclusive; / = no result shown; [ ] = remark or other dose. The sample as a whole holds a higher share of hits than the screen did. Unless noted, calls follow the shape of the dose curve; as a rule, active = well fitted curve in the direction sought with a large enough effect; inconclusive = small, poorly fitted or top-dose-only effect, or another doubt; inactive = no such curve, though single readings can be large; an effect the other way counts as inactive or inconclusive.

SMILES	ERG-DNA inh	a7 integrin act	Gal4-VP16 FLuc	Giardia killer	RORg inh
Oc1c(/C=N/Nc2cccc3cccnc23)ccc2ccccc12	-6%	-2%	?	-14	13µM*
COc1ccc(-n2ncc(C(C)NS(=O)(=O)c3cccs3)c2C)cc1 (centres undefined)	2%	31%	-11%	-15	-14%
Cc1ccc2nc(-c3ccc(Cl)cc3)cc(C(=O)OCC(=O)c3ccccc3)c2c1	-2%	/	/	/	/
Cc1cc(N2CCCCC2)n2ncc(-c3ccccc3)c2n1	7%	-21%	10µM*	-16	?
O=C(N/N=C/c1ccc[nH]1)c1ccncc1	1%	0%	?	-4	20µM*
COc1cccc(/C=N/NC(=S)NCCc2ccccc2)c1OC	0%	9%	?	-11	11µM*
CC(=O)c1ccc(NC(=O)C(C)Sc2nnc3ccccn23)cc1 (centres undefined)	5%	0%	/	-15	/
CCC(=O)Nc1cc(-c2cn3cccnc3n2)ccc1OC	1%	/	/	/	/
COc1ccc(C(=O)CC(=O)C(=O)Nc2cc(Cl)c(OC)cc2OC)cc1	6%	-6%	-6%	17	?
CN(C)S(=O)(=O)c1ccc(C(=O)Nc2ccc3c(c2)CCC3)cc1	9%	-17%	-6%	5	12%
CC(C)CCNC(=O)Cn1c(SCc2cccc(F)c2)nc2ccncc21	/	/	/	-14	/
CN(C)c1nc(N)nc(CSc2ncc(Cl)cc2Cl)n1	-13%	13%	-29%	-3	13µM*
CC(C)C1COC(c2cccn2Cc2ccccc2Cl)=N1 (centres undefined)	2%	-8%	7%	0	?
CCCCC(CC)CNCC(CC)CCCC (centres undefined)	/	/	-20%	/	-4%
CCOC(=O)c1sc(NC(=O)c2sccc2C)cc1C	-9%	-29%	-5%	2	?
CC(c1n[nH]c(=S)n1-c1ccc(Cl)cc1)N(C)C (centres undefined)	14%	11%	-10%	-5	13µM*
COc1cccc(NC(=S)NCc2ccc(F)cc2)c1	9%	17%	7.1µM*	9	?
COc1ccc2nc(NC(=O)c3cc(C)oc3C)sc2c1	-2%	11%	?	-6	?
O=C(CSc1nnc(-c2ccc3c(c2)OCO3)o1)Nc1ncc(C(F)(F)F)cc1Cl	7%	8%	?	-10	4µM*
CCCn1c(CNS(=O)(=O)c2ccc(C)cc2)nc2ccccc21	-1%	23%	?	-10	11µM*
Cc1ccc(S(=O)(=O)C(CNC(=O)COc2ccccc2)c2cccs2)cc1 (centres undefined)	1%	/	/	/	/
CCNC(=S)N(Cc1ccco1)Cc1cc2cc(OCC)ccc2[nH]c1=O	7%	-16%	?	12	18µM*
Cc1cc(NS(=O)(=O)c2cn(C)nc2C)no1	5%	10%	/	6	/
Cc1ccc(S(=O)(=O)N2CCSCCSCCSCCSCC2)cc1	/	-18%	/	9	/
Cc1ccc(CN(C(=O)COc2ccccc2Cl)c2ccccn2)o1	4%	/	/	/	/
SMILES	ERG-DNA inh	a7 integrin act	Gal4-VP16 FLuc	Giardia killer	RORg inh
CSc1ccc(Cl)c(C(=O)Nc2ccc(Cl)cn2)c1	10%	4%	-8%	1	-8%
COc1ccc(OC)c(/C=N/NC(=O)c2csc3ccccc23)c1	1%	-5%	0%	?	13µM*
COc1cccc(-c2c(C(=O)N/N=C/c3sccc3C)nnn2-c2nonc2N)c1	6%	5%	22µM*	-10	8.9µM*
O=c1c2c(nc3c(-c4ccccc4)c[nH]n13)CCCC2	-4%	-4%	?	9	10µM*
COc1cc2c(cc1OC)C(=S)NC1(CCCC1)C2	0%	20%	14µM*	8	2µM*
CC1CC(C)(C)NC(=S)N1CCCC(=O)Nc1ccc(Br)cc1 (centres undefined)	-1%	-2%	?	6	4µM*
COc1ccc(-n2nc([N+](=O)[O-])c(=NCCC3=CCCCC3)n2O)cc1	-22%	-10%	4%	-91*	22%
Cc1ccc(Nc2c3c(nc4ncnn24)CC(C)CC3)cc1 (centres undefined)	-15%	-7%	?	12	18µM*
COc1ccc(C[C@H]2COC(=O)[C@@H]2Cc2ccc(OC3OC(CO)C(O)C(O)C3O)c(OC)c2)cc1OC (some centres undefined)	-9%	-19%	-17%	21	?
CN(C)S(=O)(=O)c1cccc(NC(=S)Nc2ccc(Cl)cc2Cl)c1	2%	-9%	?	8	20µM*
COCCn1c(=S)[nH]c2cc(C(=O)N3CCCC(C)C3)ccc2c1=O (centres undefined)	8%	?	?	1	?
CCCC[C@@H](C)/C=C(C)/C=C(\C)C(=O)NC1=C[C@@](O)(/C=C/C=C/C=C/C(=O)NC2=C(O)CCC2=O)[C@@H]2O[C@@H]2C1=O	/	/	1.3µM*	/	0.45µM*
CS(=O)(=O)NNC(=O)c1cc2cc3ccccc3nc2s1	15%	-7%	-21%	-2	-11%
Cc1ccc(NCc2n[nH]c(=S)n2-c2cccc(Cl)c2)cc1	2%	-26%	-28%	13	7.9µM*
COc1ccc(C2NC(=S)NC3=C2CCCC3=C2SCCS2)cc1 (centres undefined)	-3%	-44%	?	2	10µM*
C=CC[C@@H]1C=C[C@@H](O/N=C\C[C@@H]2C=C[C@H](OC(C)=O)[C@H](COC(C)=O)O2)[C@@H](CO)O1	/	/	4%[10 µM]	/	18%[10 µM]
COc1ccccc1NC(=O)CSc1nnc(C)s1	1%	18%	-8%	-14	-4%
C=CCn1c(O)c(C2=c3ccccc3=NC2=O)s/c1=N/c1nccs1	3%	-21%	-7%	-15	-34%
CSc1nnc2c3ccccc3n(CCc3ccccc3)c2n1	-1%	-37%	3%	-9	8%
CC(C)CCn1c(COc2ccccc2)n[nH]c1=S	14%	20%	?	1	1.1µM*
NC(=S)NN=C1c2ccccc2-c2cc(Br)ccc21	2%	-9%	/	-19	/
C=CCOc1ccc(/C=C/C(=O)OCC(=O)N2CCC(c3ccccc3)=N2)cc1	-4%	13%	/	-8	/
COC(=O)CNC(c1ccccc1)c1cc(Br)ccc1NC(=O)CNC(=O)OCc1ccccc1 (centres undefined)	-3%	22%	-16%	-17	36%
O=C(NC1CCCCCCC1)c1cccc(Cl)c1	-8%	30%	?	22	39%
CCc1ccc(NC(=S)Nn2cnnc2)cc1	1%	-19%	0%	4	1.1µM*
COc1ccccc1NC(=O)C(=O)N/N=C/c1cccs1	-2%	-7%	3.2µM*	13	2µM*
